Sampled rows, rich in hits. Any-hit rate of the full collection: about 1.6%.
KCNQ2 block – inhibitors of rat KCNQ2 potassium channel | O88943 | B-score at 10 µM | CHO-K1 KCNQ2, FluxOR thallium flux, 20 min; hits give low values | 310,000 compounds, 1.1% hits | AID 2156;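 active = fluorescence ratio B-score at most minus 3 library SDs, with starting brightness B-score within 2 library SDs, cut at about -5.5 in these data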
KCNQ2 pot – enhances the rat KCNQ2 potassium channel. O88943. CHO-K1 KCNQ2, FluxOR thallium flux fluorescence; hits give high values. B-score at 10 µM. 310,000 compounds, 0.54% hits. AID 2239;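 active = fluorescence ratio B-score at least 3 SD of library B-scores, with initial fluorescence B-score within 3 of them, cut at about 5.3 in these data; same plate scores as AID 2156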;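 note: B-score of peak minus minimum over baseline fluorescence ratio after K+ and Tl+ stimulus; positive B-score means potentiation of KCNQ2 with more thallium influx and brighter signal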
Kir21 confirm – confirmation of mouse Kir2.1 potassium channel inhibitors | shares compounds with KCNQ2 pot | 2,300 compounds, 41% hits | AID 2032 | Kir2.1-expressing cells, FluxOR thallium flux fluorescence; hits give low values | Tl flux remaining, % of negative control (hits give low values), % at 10 µM;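 active = Primary-screen hit whose thallium flux fell at least 3 control SD below untreated wells in both duplicates, with normal baseline fluorescence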;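 note: 0% = blank wells without stimulus and 100% = stimulated no-compound controls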
HEK293 ctr – alters thallium flux in parental HEK293 cells, Kir2.1 counter-screen | FluxOR signal as % of negative control (100 = no effect), % at 10 µM | 2,300 compounds, 19% hits | FluxOR thallium flux fluorescence; 0% = unstimulated blank wells | shares compounds with KCNQ2 pot;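 active = dye signal at least 3 control SD above or below untreated wells in both duplicates, raw fluorescence within 3, either direction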;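 note: percent is based on the flux ratio of peak minus minimum fluorescence over baseline F0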
* marks the source's active call; other numbers are inactive results.

How did O=C1CN=C(c2ccc(Br)cc2)c2c(sc3c2CCCC3)N1CCN1CCCCC1 do in these assays?
KCNQ2 block: inactive

What do the screens show for `Cc1cccc(-n2c(/C=C/c3ccccn3)nc3ccccc3c2=O)c1`?
KCNQ2 block: inactive

What do the screens show for `CC(=NCCN(C)C)c1c(O)n(Cc2ccccc2)c(=O)[nH]c1=O`?
KCNQ2 block: inactive

How did COc1ccc(-n2c(/C=C/c3cccc(F)c3)nc3ccccc3c2=O)c(OC)c1 do in these assays?
KCNQ2 block: inactive

What do the screens show for `CC(NCc1ccc(Cl)cc1)C(O)c1ccccc1` (centres undefined)?
KCNQ2 block: inactive; Kir21 confirm: 22%*; HEK293 ctr: 73%*

What do the screens show for `COc1ccc(CC2(CCc3ccncc3)C(=O)NC(=O)NC2=O)cc1OC`?
KCNQ2 block: inactive

What do the screens show for `Cc1ccc(C[n+]2c(-c3ccc(C)cc3)cc(-c3ccc(C)cc3)cc2-c2ccc(C)cc2)cc1`?
KCNQ2 block: inactive; Kir21 confirm: 12%*; HEK293 ctr: inactive

How did COc1ccc(-c2nn(CCC#N)cc2C(=O)Nc2ccccc2Br)cc1[N+](=O)[O-] do in these assays?
KCNQ2 block: inactive; KCNQ2 pot: 0.75

What do the screens show for `CCCCCSc1cc(OC)c(CCN(C)C)cc1OC`?
KCNQ2 block: inactive; KCNQ2 pot: 0.11; Kir21 confirm: 45%*; HEK293 ctr: inactive
